Assay results published in PubChem BioAssay AID492998 (Southern Research Specialized Biocontainment Screening …, 2010).
In all, about 2,300 compounds went through this assay and about 550 (24%) were called active. How the calls were made is not given here. A selection follows. Entries that show only a call come without a potency. Potency and affinity values are given separately.

Experiment: Vero E6 cell cytotoxicity, dose response, cytotoxicity control for non-replicating M. tuberculosis project, secondary assay (AID 492998)
Conditions: series mostly up to 20 µM

Compound | outcome
COc1ccccc1C(=O)OCC(=O)Nc1ccc(Cl)cn1 | inactive
CC(C)(C)NC(=O)c1ccc(NC(=O)c2ccccc2-c2ccccc2C(=O)O)cc1 | inactive
CN1CCC(O)(c2ccc(Cl)cc2)C(C(=O)c2ccc(Cl)cc2)C1 (centres undefined) | inactive
Cc1nnc(NC(=O)c2ccc3ccccc3c2)o1 | inactive
Cc1nc(Cl)nc(N(C)c2ccccc2)c1[N+](=O)[O-] | inactive
N/C(=N/OC(=O)c1ccc(Cl)cc1)c1ncc([N+](=O)[O-])s1 | inactive
O=C(Cn1cc([N+](=O)[O-])nc1[N+](=O)[O-])N1CCN(c2ccccc2)CC1 | inactive
Cc1cc(C=C2C(=O)NC(=S)NC2=O)c(C)n1C1CCCC1 | inactive
CSc1nc2ccc(NC(=O)C3CC(=O)N(Cc4ccccc4)C3)cc2s1 (centres undefined) | inactive
CC1CCN(CCc2nc3cc(NC(=O)COc4ccc(Cl)cc4)ccc3n2C)CC1 | inactive
NC(=S)n1[nH]c(-c2ccc([N+](=O)[O-])cc2)c(N=Nc2ccc(O)cc2)c1=O | inactive
COC(=O)c1ccc(CSc2nnc(-c3ccncc3)o2)o1 | inactive
CCOC(=O)COc1ccc(/C=C2\NC(=S)N(CC)C2=O)cc1 | inactive
FC(F)(F)c1ccc(NCCc2ccccc2)nc1 | inactive
O=C(COc1ccc(F)cc1)N/N=C/c1cccc2cccnc12 | inactive
O=C1/C(=C/c2cccs2)COc2ccccc21 | inactive
Brc1ccc(OCCCCN2CCCCC2)cc1 | inactive
Cc1occc1C(=O)N/N=C/C(Br)=C\c1ccccc1 | inactive
O=C(CN1CCCCC1)Nc1nnc(-c2ccc([N+](=O)[O-])cc2)s1 | inactive
N#Cc1nc(-c2cccs2)oc1NCCc1ccccc1 | inactive
COc1cc(N=c2ssnc2Cl)cc(OC)c1OC | inactive
N=c1n(CCN2CCCCC2)c2ccccc2n1CC(=O)c1ccc(Cl)c(Cl)c1 | inactive
O=C1Nc2cc(C(=O)NCCCN3CCOCC3)ccc2S/C1=C/c1cccc(Cl)c1 | inactive
COCCOC(=O)c1c(C)oc2ccc(OC(=O)c3ccco3)cc12 | inactive

Compound | outcome
O=C(Nc1ncc(Cc2ccccc2)s1)C1=NCCN1 | inactive
OCC#CCSc1nnc(-c2ccc(Br)cc2)o1 | inactive
CCN(CC)c1ccc2c(c1)oc(=O)c1c(Cl)cc(=O)oc12 | inactive
CN(CCOCCOc1ccc(F)cc1)Cc1ccccc1 | inactive
CCCCOC(=O)Cn1c(-c2ccccc2)nc2ccccc2c1=O | inactive
CCOC(=O)c1cc(-c2csc(COc3ccc(Cl)cc3)n2)on1 | inactive
NC(=O)C1CCN(C2CC(=O)NC2=O)CC1 (centres undefined) | inactive
CCC(C)n1c(=S)[nH]c2ccccc2c1=O (centres undefined) | inactive
Nc1ccc2nc3c(c(Cl)c2c1)CCCC3 | inactive
O=C(CCSc1nnc(-c2ccncc2)o1)Nc1ccc(Cl)cc1 | inactive
CCOC(=O)C(C)(C)n1nnc(-c2ccc([N+](=O)[O-])cc2)n1 | inactive
CCC1(O)CC(c2ccccc2)=NN1C(=O)c1ccccc1F (centres undefined) | inactive
Cc1cc(=O)n2cccc(O)c2n1 | inactive
O=C(NNc1nc2cc3c(cc2s1)OCCO3)c1ccccc1 | inactive
C/C(CC(=O)Nc1ccc(N(C)C)cc1)=N\NC(=O)c1ccncc1 | inactive
NC(=O)c1cccnc1Nc1cccc(F)c1 | inactive
CN(C)CCCn1c(=O)n(C2CCCCC2)c(=O)c2c3c(sc21)CCCCC3 | inactive
CN(C)CCNc1c2c(c(C#N)c3nc4ccccc4n13)CCCC2 | inactive
COc1cc(/C=N/Nc2ccc(Cl)c(C(=O)O)c2)ccc1OC(=O)c1cccs1 | inactive
CC1=NN(C(=O)c2csc(C)c2C)C(O)(C(F)(F)F)C1 (centres undefined) | inactive
O=C(CCc1ccccc1F)N1CCN(c2ccccc2)CC1 | inactive
Cc1cc(/C=N\NC(=O)c2cccs2)c(C)n1-c1ccc2ncccc2c1 | inactive
O=c1cc(-c2ccccc2Cl)oc2c([N+](=O)[O-])c(O)cc(O)c12 | inactive
C/C(=N\NC(=O)c1cccc(Cl)c1)C1C(=O)c2ccccc2C1=O | inactive

Compound | outcome
CC1CCN(C(=O)COC(=O)c2cc3ccccc3cc2O)CC1 | inactive
C/C(=N/NC(=O)c1cccc(C)c1)c1c(O)cc(C)oc1=O | inactive
O=C(NC(=S)NCCc1ccccc1)c1ccccc1 | inactive
C/C(=N\NC(=O)c1ccncc1)c1cc2ccccc2oc1=O | inactive
O=C(CCc1ccccc1)NC1C2CC3CC(C2)CC1C3 (centres undefined) | inactive
O=C1/C(=C/C=C/c2ccccc2)Oc2c1ccc(O)c2CN1CCN(CCO)CC1 | inactive
O=C(COC(=O)C1CC2C=CC1C2)Nc1ccccc1 (centres undefined) | inactive
COC(=O)c1cc2c(ccc3ccccc32)oc1=O | inactive
COc1ccc(-c2cc(=O)oc(-c3cccc(C)c3)n2)cc1 | inactive
Cc1nn(-c2ccccc2)nc1C(=O)c1c(C)[nH]n(-c2ccccc2)c1=O | inactive
O=C(OCc1c(Cl)cccc1Cl)c1ccccn1 | inactive
CCOC(=O)c1ccc(COC(=O)c2cc3ccccc3oc2=O)o1 | inactive
CC(=O)NCCOC(=O)Nc1sc(=S)n(C)c1C | inactive
CC1CCN(C(=O)C2COc3ccccc3O2)CC1 (centres undefined) | inactive
Cc1csc(=Nc2cccnc2)n1CC1CCCCC1 | inactive
CNC(=O)COC(=O)c1ccc(-c2nc3ccccc3s2)s1 | inactive
CC(C)N1CCc2c(sc(NC(=O)CCS(=O)(=O)c3ccccc3)c2C#N)C1 | inactive
COCCCC1CCN(Cc2nc(-c3ccccc3)no2)CC1 | inactive
CC(C)(C)c1ccc(S(=O)(=O)NNC(=O)c2cc3ccccc3[nH]2)cc1 | inactive
CC(C)(C)CC(=O)NC(=S)NCc1ccco1 | inactive
CCOC(=O)COc1cc(N)c(Cl)cc1Cl | inactive
CCn1cc(C(=O)NC(C)C23CC4CC(CC(C4)C2)C3)cn1 (centres undefined) | inactive
Cc1ccc(S(=O)(=O)N2CCC(C(=O)OCc3ccccc3)CC2)cc1C | inactive
COc1ccc2c([N+](=O)[O-])c(N3CCCC3)[nH]c2c1 | inactive

Compound | outcome
Cc1ccc(OCCCCn2ccnc2)c([N+](=O)[O-])c1 | inactive
Clc1cccc(-c2ccc(CNCc3ccccn3)o2)c1 | inactive
Fc1ccc(-c2ccc(CNCc3ccccn3)o2)cc1Cl | inactive
Clc1ccc(-c2ccc(CNCc3ccccn3)o2)cc1 | inactive
CCCc1cc(NCCCn2ccnc2)n2nc(C)c(-c3ccccc3)c2n1 | inactive
O=C(Oc1ccccc1)c1cc2ccccc2o1 | inactive
Cc1cc(C(=O)NNc2ccc(Cl)cc2)no1 | inactive
COc1cccc(C(=O)C2CCCN(CC3=Cc4cc(OC)ccc4OC3)C2)c1 (centres undefined) | inactive
N/C(=N\OC(=O)c1cccs1)c1ccccc1 | inactive
C=CCN(CC=C)C(=O)Cc1ccc(F)cc1 | inactive
O=[N+]([O-])c1ccc(Nc2ccccc2O)c2nonc12 | inactive
Cc1ccc2[nH]c(C)c(CCNC(=O)c3cc4cc([N+](=O)[O-])ccc4oc3=O)c2c1 | inactive
CC(NC(=O)c1cc2cc(Br)ccc2oc1=N)c1ccccc1 (centres undefined) | inactive
CCOCCOC(=O)COc1ccc2c(-c3ccccc3)cc(=O)oc2c1 | inactive
CC1=NN(C(=O)c2ccc(C)o2)C(O)(c2ccccc2)C1 (centres undefined) | inactive
N=c1oc2ccccc2cc1C(=O)NC1CCCCCC1 | inactive
O=C(NC1CCCC1)c1nc2c(nnn2Cc2cccc(Cl)c2)c(=O)[nH]1 | inactive
CC(=O)c1ccc(-n2cc(-c3ccc(C(C)(C)C)cc3)[n+]3c2SCCC3)cc1 | inactive
O=C(NCC(c1cccs1)N1CCOCC1)c1cc([N+](=O)[O-])cc([N+](=O)[O-])c1 (centres undefined) | inactive
COc1ccc([N+](=O)[O-])c(S(=O)(=O)c2ccc(Cl)cc2)n1 | inactive
COC(=O)CCCCCN1C(=O)/C(=C\c2ccncc2)SC1=S | inactive
COc1ccc(-c2noc(-c3cc4ccccc4oc3=O)n2)cc1 | inactive
CCN(CC)c1ccc2cc(C(=O)NCc3ccc(F)cc3)c(=N)oc2c1 | inactive
COc1ccccc1OCC(=O)N/N=C/C=C/c1ccc([N+](=O)[O-])o1 | inactive

Compound | outcome
O=C(Nc1ccccc1F)c1ccc(Br)o1 | inactive
O=C(Nc1nc2c(Cl)cccc2s1)c1ccc([N+](=O)[O-])o1 | inactive
Cc1ccccc1NC(=O)c1nc[nH]c1C(=O)NCc1ccccc1 | inactive
COc1ccccc1NC(=O)c1cnc(SC)nc1 | inactive
N=c1oc2ccc(Cl)cc2cc1C(=O)NC1CCCCCC1 | inactive
COc1cc2c(cc1OC)CN(CCC(=O)c1ccc(Br)cc1)CC2 | inactive
CC1(C)C[C@H]2C=C(C=O)[C@]3(C=O)C[C@]3(C)[C@H]2C1 | inactive
CCc1ccc(C(=O)COC(=O)c2ccc(Cl)nc2)cc1 | inactive
O=C(OCc1nnc(-c2ccccc2)o1)c1ccc(Br)o1 | inactive
Nn1c(SCCOc2ccc(Cl)cc2)nnc1-c1cccnc1 | inactive
COc1ccc(C(=O)COC(=O)c2ccc([N+](=O)[O-])s2)cc1OC | inactive
COc1cc(C=O)ccc1OCCOCCOc1ccc(Cl)cc1 | inactive
COC(=O)CCc1nc2c(C#N)c(-c3ccc(Cl)cc3)ccn2n1 | inactive
O=C(Nc1ccc(Br)cc1)c1cc([N+](=O)[O-])cc([N+](=O)[O-])c1 | inactive
O=C(NCC1CCCCC1)c1ccco1 | inactive
Oc1ccccc1-c1nnc(COc2ccccc2)o1 | inactive
CC12CN3CC(C)(CN(C1)C3c1ccc([N+](=O)[O-])o1)C2 (centres undefined) | inactive
Cc1cccc(NCCC(=O)c2ccc([N+](=O)[O-])cc2)c1C | inactive
Cc1ccc(CCC(=O)Nc2ccc(C)c(C)c2)o1 | inactive
COc1ccc(NC(=O)c2ccc(-c3ccc([N+](=O)[O-])cc3)o2)cc1OC | inactive
O=[N+]([O-])c1ccc(CN2CCN(c3ccc(Cl)cc3)CC2)o1 | inactive
CC1CC(C)CN(C(=O)COC(=O)c2ccc([N+](=O)[O-])o2)C1 (centres undefined) | inactive
Cc1cccc(NC(=O)c2n[nH]c([N+](=O)[O-])c2Br)c1C | inactive
